Measured values as given in the supplement of paper PMC10849652.
Targets with a hit are over-represented here; the source holds about 7,900 in all. About 0.6% of all pairs of compound and target were hits.

Assays:
Assay in all cases: log2 fold change, soluble protein after heating vs DMSO (PISA); higher = thermal stabilisation; K562 cells, 10 uM, 30 min; active = over 0.2 and 3.5 SD of the protein, either way, in both replicates (recomputed)
[1] = compound: CC[C@@H]1C(=O)N(C)c2cnc(Nc3ccc(C(=O)NC4CCN(C)CC4)cc3OC)nc2N1C1CCCC1
Outline: (§1)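 Values are thermal stability changes relative to control samples and are taken from duplicates. They are stated as log2 fold changes. Before quantification by TMTpro 16plex LC-MS/MS with equalised channel sums, K562 cells at 2×10^6 cells/mL were treated with 10 μM compound for 30 min, heated in aliquots for 3 min across 48°C-58°C, pooled, extracted in PBS with 0.5% NP-40 at 4°C, and centrifuged at 21,000xg for 90 min to give the soluble supernatant.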

volasertib = compound: CC[C@@H]1C(=O)N(C)c2cnc(Nc3ccc(C(=O)N[C@H]4CC[C@H](N5CCN(CC6CC6)CC5)CC4)cc3OC)nc2N1C(C)C [volasertib]
Outline: as §1

[2] = compound: CC[C@H](C)N1C=C(C2=C(C=C(C=C21)C3=CN=C(C=C3)N4CCNCC4)C(=O)NCC5=C(C=C(NC5=O)C)C)C
Outline: as §1

epoxomicin = compound: CC[C@H](C)[C@@H](C(=O)N[C@@H]([C@@H](C)O)C(=O)N[C@@H](CC(C)C)C(=O)[C@]1(CO1)C)NC(=O)[C@H]([C@@H](C)CC)N(C)C(=O)C [epoxomicin]
Outline: as §1

[3] = compound: CCn1c(C(=O)N(C2CC2)C2CC2)cc2c3c(ncn3C)c(Nc3cc(C)n(C)n3)nc21
Outline: as §1

[4] = compound: CCn1cc(-c2ccnc3[nH]c(-c4cccc(CN(C)C)c4)cc23)c(-c2ccc(NC(=O)N(C)C)cc2)n1
Outline: as §1

[5] = compound: CN(C)CC(=O)Nc1ccc2[nH]c(=O)c3ccccc3c2c1
Outline: as §1

rosiglitazone = compound: CN(CCOC1=CC=C(C=C1)C[C@H]2C(=O)NC(=O)S2)C3=CC=CC=N3 (racemic) [rosiglitazone]
Outline: as §1

[6] = compound: CN1C2=C(C3=C1C(=O)N(N=C3)CC4=CC(=CC=C4)N)SC(=C2)S(=O)C
Outline: as §1

[7] = compound: CN1CCC(CNc2ccc3ncc(-c4cccc(OC(F)(F)F)c4)n3n2)CC1
Outline: as §1

saracatinib = compound: CN1CCN(CCOc2cc(OC3CCOCC3)c3c(Nc4c(Cl)ccc5c4OCO5)ncnc3c2)CC1 [saracatinib]
Outline: as §1

sotrastaurin = compound: CN1CCN(c2nc(C3=C(c4c[nH]c5ccccc45)C(=O)NC3=O)c3ccccc3n2)CC1 [sotrastaurin]
Outline: as §1

alvocidib = compound: CN1CC[C@H](c2c(O)cc(O)c3c(=O)cc(-c4ccccc4Cl)oc23)[C@H](O)C1 [alvocidib]
Outline: as §1

Tubastatin A = compound: CN1CCc2c(c3ccccc3n2Cc2ccc(C(=O)NO)cc2)C1 [Tubastatin A]
Outline: as §1

[8] = compound: CNC(=O)C1=CC=CC=C1NC2=NC(=NC=C2Cl)NC3=C(C=C(C=C3)N4CCOCC4)OC
Outline: as §1

defactinib = compound: CNC(=O)c1ccc(Nc2ncc(C(F)(F)F)c(NCc3nccnc3N(C)S(C)(=O)=O)n2)cc1 [defactinib]
Outline: as §1

rucaparib = compound: CNCc1ccc(-c2[nH]c3cc(F)cc4c3c2CCNC4=O)cc1 [rucaparib]
Outline: as §1

[9] = compound: CNc1nc(-c2ccc3c(N)n[nH]c3c2)cc(N2C[C@@H](C(=O)NC3CCCCC3)CC[C@H]2C)n1
Outline: as §1

encorafenib = compound: COC(=O)N[C@@H](C)CNc1nccc(-c2cn(C(C)C)nc2-c2cc(Cl)cc(NS(C)(=O)=O)c2F)n1 [encorafenib]
Outline: as §1

[10] = compound: COC(=O)[C@H](CCSC)NC(=O)C1=C(C=C(C=C1)NC[C@H](CS)N)C2=CC=CC=C2
Outline: as §1

Measured: log2 fold change

ACBD6 (UniProt Q9BR61)
inactive: [1] -0.032 | [2] 0.103 | epoxomicin 0.05 | [3] 0.01 | [4] -0.11 | [5] 0.141 | rosiglitazone 0.363 | [6] -0.099 | [7] 0.046 | saracatinib -0.129 | sotrastaurin -0.115 | alvocidib -0.076 | Tubastatin A 0.196 | [8] 0.067 | defactinib -0.112 | rucaparib -0.061 | [9] 0.006 | encorafenib 0.098 | [10] -0.047
active: volasertib -0.473

ARAF (UniProt P10398)
Chain of UniProt P10398 (P10398 whole entry, looked up): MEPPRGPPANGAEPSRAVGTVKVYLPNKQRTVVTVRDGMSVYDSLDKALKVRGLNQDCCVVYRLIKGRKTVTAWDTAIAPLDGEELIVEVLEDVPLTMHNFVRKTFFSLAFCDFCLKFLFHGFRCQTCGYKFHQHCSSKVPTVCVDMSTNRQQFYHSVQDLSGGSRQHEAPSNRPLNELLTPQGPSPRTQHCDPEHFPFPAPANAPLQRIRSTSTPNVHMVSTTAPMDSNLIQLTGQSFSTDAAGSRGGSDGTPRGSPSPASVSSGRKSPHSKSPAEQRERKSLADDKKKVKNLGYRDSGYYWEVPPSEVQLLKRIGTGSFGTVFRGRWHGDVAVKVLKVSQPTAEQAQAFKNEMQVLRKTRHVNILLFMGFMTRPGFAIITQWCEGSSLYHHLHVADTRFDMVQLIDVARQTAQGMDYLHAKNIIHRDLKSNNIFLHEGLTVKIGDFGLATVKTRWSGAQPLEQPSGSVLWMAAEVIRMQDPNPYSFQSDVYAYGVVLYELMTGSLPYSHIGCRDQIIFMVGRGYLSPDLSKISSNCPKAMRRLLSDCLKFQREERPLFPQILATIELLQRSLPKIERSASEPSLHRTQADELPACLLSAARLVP
inactive: [1] 0.053 | volasertib 0.311 | [2] 0.129 | epoxomicin 0.013 | [3] -0.041 | [4] -0.002 | [5] 0.054 | rosiglitazone 0.047 | [6] -0.025 | [7] -0.132 | saracatinib 0.037 | sotrastaurin -0.022 | alvocidib 0.013 | Tubastatin A -0.004 | [8] -0.084 | defactinib -0.023 | rucaparib 0.01 | [9] 0.023 | encorafenib 0.177 | [10] -0.067

ATP9B (UniProt O43861)
inactive: [1] -0.002 | volasertib -0.15 | [2] -0.125 | epoxomicin 0.055 | [3] -0.204 | [4] -0.023 | [5] 0.013 | rosiglitazone 0.08 | [6] 0.013 | [7] -0.109 | saracatinib 0.13 | sotrastaurin -0.185 | alvocidib 0.008 | Tubastatin A -0.055 | [8] -0.02 | defactinib -0.025 | rucaparib 0.081 | [9] -0.027 | encorafenib 0.058 | [10] 0.06

AP2A1 (UniProt O95782)
Chain of UniProt O95782 (O95782 whole entry, looked up): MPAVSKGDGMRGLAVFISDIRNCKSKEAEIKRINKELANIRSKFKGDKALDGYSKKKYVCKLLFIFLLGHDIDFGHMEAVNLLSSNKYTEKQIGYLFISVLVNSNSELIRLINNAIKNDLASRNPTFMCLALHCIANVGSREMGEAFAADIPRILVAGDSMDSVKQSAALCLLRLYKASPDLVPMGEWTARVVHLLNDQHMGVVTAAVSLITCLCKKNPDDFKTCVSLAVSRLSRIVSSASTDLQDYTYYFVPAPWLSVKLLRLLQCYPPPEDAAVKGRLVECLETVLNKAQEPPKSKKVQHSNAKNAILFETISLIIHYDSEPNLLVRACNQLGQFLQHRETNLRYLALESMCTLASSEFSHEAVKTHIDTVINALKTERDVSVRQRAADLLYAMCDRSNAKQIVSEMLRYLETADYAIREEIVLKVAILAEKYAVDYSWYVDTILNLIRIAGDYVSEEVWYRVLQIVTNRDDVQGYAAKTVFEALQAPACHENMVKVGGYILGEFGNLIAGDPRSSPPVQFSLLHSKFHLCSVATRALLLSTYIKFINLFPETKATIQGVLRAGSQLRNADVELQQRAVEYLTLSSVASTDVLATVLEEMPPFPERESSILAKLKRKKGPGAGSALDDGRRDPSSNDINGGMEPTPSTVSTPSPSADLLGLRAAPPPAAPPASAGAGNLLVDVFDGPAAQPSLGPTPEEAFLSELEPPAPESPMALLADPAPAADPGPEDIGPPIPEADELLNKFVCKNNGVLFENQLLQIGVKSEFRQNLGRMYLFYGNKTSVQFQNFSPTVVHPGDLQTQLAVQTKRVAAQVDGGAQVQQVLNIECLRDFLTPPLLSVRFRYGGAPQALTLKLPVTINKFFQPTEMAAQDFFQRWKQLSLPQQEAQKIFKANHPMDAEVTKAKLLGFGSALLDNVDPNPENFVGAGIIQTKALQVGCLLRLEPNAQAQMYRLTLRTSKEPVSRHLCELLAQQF
inactive: [1] 0.076 | volasertib -0.085 | [2] 0.015 | epoxomicin -0.011 | [3] 0.022 | [4] -0.002 | [5] -0.041 | rosiglitazone -0.011 | [6] 0.005 | [7] 0 | saracatinib 0.049 | sotrastaurin 0.001 | alvocidib 0.027 | Tubastatin A 0.001 | [8] 0.004 | defactinib 0.012 | rucaparib 0.01 | [9] -0.047 | encorafenib 0.032 | [10] -0.038

ANP32E (UniProt Q9BTT0)
Chain of UniProt Q9BTT0 (Q9BTT0 whole entry, looked up): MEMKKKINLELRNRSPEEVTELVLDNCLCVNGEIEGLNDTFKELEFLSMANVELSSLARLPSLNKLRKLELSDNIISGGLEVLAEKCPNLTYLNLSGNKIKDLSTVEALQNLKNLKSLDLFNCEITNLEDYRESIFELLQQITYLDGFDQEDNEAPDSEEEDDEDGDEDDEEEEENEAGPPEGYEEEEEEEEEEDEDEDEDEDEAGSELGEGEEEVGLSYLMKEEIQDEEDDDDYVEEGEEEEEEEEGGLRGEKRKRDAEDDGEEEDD
inactive: [1] -0.132 | [2] 0.04 | epoxomicin 0.054 | [3] -0.085 | [4] -0.128 | [5] -0.051 | rosiglitazone -0.025 | [6] -0.058 | [7] -0.147 | saracatinib 0.006 | sotrastaurin -0.105 | alvocidib -0.109 | Tubastatin A 0.052 | [8] 0.041 | defactinib -0.239 | rucaparib -0.108 | [9] -0.06 | encorafenib 0.159 | [10] -0.022
active: volasertib -0.499

ALKBH5 (UniProt Q6P6C2)
Chain of UniProt Q6P6C2 (Q6P6C2 whole entry, looked up): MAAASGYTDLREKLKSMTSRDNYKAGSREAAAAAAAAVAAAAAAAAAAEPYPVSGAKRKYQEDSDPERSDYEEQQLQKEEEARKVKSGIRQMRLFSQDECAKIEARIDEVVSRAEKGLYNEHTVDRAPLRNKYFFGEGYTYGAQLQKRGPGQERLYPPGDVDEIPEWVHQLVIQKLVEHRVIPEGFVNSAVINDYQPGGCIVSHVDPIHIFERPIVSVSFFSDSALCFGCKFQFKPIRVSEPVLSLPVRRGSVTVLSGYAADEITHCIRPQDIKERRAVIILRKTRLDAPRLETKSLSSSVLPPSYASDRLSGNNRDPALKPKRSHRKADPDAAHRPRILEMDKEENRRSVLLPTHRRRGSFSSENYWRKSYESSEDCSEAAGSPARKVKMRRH
inactive: [1] 0.08 | volasertib 0.109 | [2] 0.01 | epoxomicin -0.033 | [3] -0.112 | [4] -0.058 | [5] -0.058 | rosiglitazone -0.015 | [6] -0.011 | [7] 0.041 | saracatinib -0.006 | sotrastaurin -0.044 | alvocidib 0.092 | Tubastatin A 0.118 | [8] -0.185 | defactinib 0.021 | rucaparib 0.11 | [9] 0.035 | encorafenib -0.048 | [10] 0.003

ATP13A3 (UniProt Q9H7F0)
active: [7] -0.401
inactive: [1] -0.085 | volasertib 0.077 | [2] 0.016 | epoxomicin 0 | [3] -0.014 | [4] -0.022 | [5] -0.012 | rosiglitazone 0.128 | [6] -0.011 | saracatinib -0.029 | sotrastaurin 0.048 | alvocidib -0.159 | Tubastatin A 0.002 | [8] -0.005 | defactinib -0.014 | rucaparib 0.091 | [9] 0.013 | encorafenib 0.037 | [10] 0.037

ATP1B3 (UniProt P54709)
Chain of UniProt P54709 (P54709 whole entry, looked up): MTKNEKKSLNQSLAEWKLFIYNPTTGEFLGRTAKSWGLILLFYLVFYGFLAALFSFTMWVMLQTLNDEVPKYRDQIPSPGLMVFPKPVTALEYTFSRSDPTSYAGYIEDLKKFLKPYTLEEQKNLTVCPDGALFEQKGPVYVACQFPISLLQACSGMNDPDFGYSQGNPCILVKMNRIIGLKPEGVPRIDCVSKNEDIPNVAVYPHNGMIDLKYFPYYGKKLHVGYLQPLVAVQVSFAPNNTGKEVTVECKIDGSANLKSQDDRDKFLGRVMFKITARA
inactive: [1] 0.06 | volasertib 0.094 | [2] -0.022 | epoxomicin -0.033 | [3] 0.04 | [4] -0.028 | [5] 0.012 | rosiglitazone -0.011 | [6] -0.063 | [7] 0.168 | saracatinib -0.019 | sotrastaurin 0.084 | alvocidib -0.038 | Tubastatin A -0.014 | [8] 0.004 | defactinib -0.047 | rucaparib -0.033 | [9] 0.016 | encorafenib -0.023 | [10] 0.034

ABHD17A isoform 2 (UniProt Q96GS6)
active: [7] -0.377 | [8] -0.595
inactive: [1] -0.072 | volasertib -0.172 | [2] -0.084 | epoxomicin -0.057 | [3] -0.058 | [4] -0.17 | [5] -0.067 | rosiglitazone 0.009 | [6] -0.015 | saracatinib 0.002 | sotrastaurin 0.01 | alvocidib 0.04 | Tubastatin A 0.065 | defactinib -0.008 | rucaparib 0.017 | [9] -0.052 | encorafenib 0.104 | [10] 0.059

ANKRD29 (UniProt Q8N6D5)
Chain of UniProt Q8N6D5 (Q8N6D5 whole entry, looked up): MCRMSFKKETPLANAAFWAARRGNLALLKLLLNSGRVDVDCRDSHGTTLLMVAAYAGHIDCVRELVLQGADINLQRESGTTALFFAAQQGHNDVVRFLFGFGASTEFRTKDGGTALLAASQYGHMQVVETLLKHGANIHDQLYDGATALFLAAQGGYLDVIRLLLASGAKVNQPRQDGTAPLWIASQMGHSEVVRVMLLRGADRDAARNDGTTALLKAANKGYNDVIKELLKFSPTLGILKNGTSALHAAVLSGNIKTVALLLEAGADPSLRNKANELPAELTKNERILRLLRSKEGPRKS
inactive: [1] -0.021 | volasertib -0.27 | [2] -0.152 | epoxomicin 0 | [3] -0.137 | [4] -0.233 | [5] 0.025 | rosiglitazone 0.111 | [6] -0.039 | [7] -0.043 | saracatinib -0.089 | sotrastaurin -0.011 | alvocidib -0.016 | Tubastatin A 0.27 | [8] -0.02 | defactinib -0.04 | rucaparib -0.227 | [9] 0.118 | encorafenib 0 | [10] -0.038

ATAD3A isoform 2 (UniProt Q9NVI7)
active: [7] -0.319
inactive: [1] -0.145 | volasertib -0.202 | [2] 0.038 | epoxomicin 0.05 | [3] -0.055 | [4] 0.033 | [5] 0.018 | rosiglitazone 0.007 | [6] 0.177 | saracatinib 0.001 | sotrastaurin -0.053 | alvocidib 0.102 | Tubastatin A 0.04 | [8] -0.139 | defactinib 0.05 | rucaparib 0.252 | [9] -0.017 | encorafenib 0.154 | [10] -0.046

ACTR1B (UniProt P42025)
active: [4] -0.581
inactive: [1] 0.081 | volasertib 0.048 | [2] 0.01 | epoxomicin -0.008 | [3] -0.014 | [5] 0.021 | rosiglitazone -0.033 | [6] -0.089 | [7] 0.306 | saracatinib 0.012 | sotrastaurin -0.025 | alvocidib -0.058 | Tubastatin A -0.004 | [8] 0 | defactinib -0.005 | rucaparib -0.037 | [9] -0.012 | encorafenib -0.048 | [10] -0.075

BRIX1 (UniProt Q8TDN6)
Chain of UniProt Q8TDN6 (Q8TDN6 whole entry, looked up): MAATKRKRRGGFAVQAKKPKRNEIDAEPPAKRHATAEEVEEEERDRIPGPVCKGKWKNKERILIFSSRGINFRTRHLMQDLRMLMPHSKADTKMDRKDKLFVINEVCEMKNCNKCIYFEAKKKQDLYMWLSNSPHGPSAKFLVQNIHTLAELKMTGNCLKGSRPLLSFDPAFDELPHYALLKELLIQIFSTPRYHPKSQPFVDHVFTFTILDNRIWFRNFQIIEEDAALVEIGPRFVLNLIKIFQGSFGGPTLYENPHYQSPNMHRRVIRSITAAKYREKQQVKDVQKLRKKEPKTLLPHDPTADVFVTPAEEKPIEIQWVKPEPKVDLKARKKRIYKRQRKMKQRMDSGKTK
inactive: [1] 0.166 | volasertib 0.317 | [2] 0.048 | epoxomicin -0.343 | [3] -0.041 | [4] 0.31 | [5] -0.143 | rosiglitazone -0.266 | [6] 0.36 | [7] 0.481 | saracatinib -0.106 | sotrastaurin -0.051 | alvocidib 0.174 | Tubastatin A 0.2 | [8] -0.154 | defactinib 0.394 | rucaparib 0.253 | [9] 0.129 | encorafenib 0.123 | [10] 0.017

BRAF (UniProt P15056)
inactive: [1] 0 | volasertib -0.097 | [2] 0.043 | epoxomicin 0.04 | [3] 0.008 | [4] 0.029 | [5] 0.036 | rosiglitazone 0.034 | [6] -0.039 | [7] -0.07 | saracatinib 0.029 | sotrastaurin -0.069 | alvocidib -0.059 | Tubastatin A 0.007 | [8] -0.02 | defactinib -0.058 | rucaparib 0.013 | [9] -0.059 | encorafenib 0.014 | [10] -0.037

ACSL4 (UniProt O60488)
Chain of UniProt O60488 (O60488 whole entry, looked up): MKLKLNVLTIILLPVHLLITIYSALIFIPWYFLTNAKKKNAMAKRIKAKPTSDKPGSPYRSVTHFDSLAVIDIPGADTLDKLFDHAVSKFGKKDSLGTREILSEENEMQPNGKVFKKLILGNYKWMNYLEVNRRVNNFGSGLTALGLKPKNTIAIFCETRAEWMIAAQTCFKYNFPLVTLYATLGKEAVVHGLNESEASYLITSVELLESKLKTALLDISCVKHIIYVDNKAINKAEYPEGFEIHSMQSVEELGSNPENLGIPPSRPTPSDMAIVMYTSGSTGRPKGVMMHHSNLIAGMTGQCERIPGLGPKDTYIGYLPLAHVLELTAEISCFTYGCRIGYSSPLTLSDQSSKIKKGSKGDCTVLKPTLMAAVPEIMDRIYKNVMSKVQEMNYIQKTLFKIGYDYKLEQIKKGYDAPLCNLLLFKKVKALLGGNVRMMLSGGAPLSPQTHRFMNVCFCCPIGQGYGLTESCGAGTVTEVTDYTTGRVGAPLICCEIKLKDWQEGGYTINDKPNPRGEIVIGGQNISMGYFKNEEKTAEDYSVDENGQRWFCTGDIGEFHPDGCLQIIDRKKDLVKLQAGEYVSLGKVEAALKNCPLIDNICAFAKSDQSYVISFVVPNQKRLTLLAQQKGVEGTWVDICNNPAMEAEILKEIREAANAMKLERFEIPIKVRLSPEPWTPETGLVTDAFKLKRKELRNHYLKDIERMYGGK
active: rosiglitazone 1.17
inactive: [1] -0.15 | volasertib -0.276 | [2] -0.051 | epoxomicin 0.024 | [3] -0.098 | [4] -0.029 | [5] 0.092 | [6] 0.051 | [7] -0.229 | saracatinib -0.128 | sotrastaurin -0.086 | alvocidib 0.033 | Tubastatin A 0.071 | [8] 0.05 | defactinib -0.041 | rucaparib 0.069 | [9] 0.043 | encorafenib 0.094 | [10] -0.024

ABCB6 (UniProt Q9NP58)
Chain of UniProt Q9NP58 (Q9NP58 whole entry, looked up): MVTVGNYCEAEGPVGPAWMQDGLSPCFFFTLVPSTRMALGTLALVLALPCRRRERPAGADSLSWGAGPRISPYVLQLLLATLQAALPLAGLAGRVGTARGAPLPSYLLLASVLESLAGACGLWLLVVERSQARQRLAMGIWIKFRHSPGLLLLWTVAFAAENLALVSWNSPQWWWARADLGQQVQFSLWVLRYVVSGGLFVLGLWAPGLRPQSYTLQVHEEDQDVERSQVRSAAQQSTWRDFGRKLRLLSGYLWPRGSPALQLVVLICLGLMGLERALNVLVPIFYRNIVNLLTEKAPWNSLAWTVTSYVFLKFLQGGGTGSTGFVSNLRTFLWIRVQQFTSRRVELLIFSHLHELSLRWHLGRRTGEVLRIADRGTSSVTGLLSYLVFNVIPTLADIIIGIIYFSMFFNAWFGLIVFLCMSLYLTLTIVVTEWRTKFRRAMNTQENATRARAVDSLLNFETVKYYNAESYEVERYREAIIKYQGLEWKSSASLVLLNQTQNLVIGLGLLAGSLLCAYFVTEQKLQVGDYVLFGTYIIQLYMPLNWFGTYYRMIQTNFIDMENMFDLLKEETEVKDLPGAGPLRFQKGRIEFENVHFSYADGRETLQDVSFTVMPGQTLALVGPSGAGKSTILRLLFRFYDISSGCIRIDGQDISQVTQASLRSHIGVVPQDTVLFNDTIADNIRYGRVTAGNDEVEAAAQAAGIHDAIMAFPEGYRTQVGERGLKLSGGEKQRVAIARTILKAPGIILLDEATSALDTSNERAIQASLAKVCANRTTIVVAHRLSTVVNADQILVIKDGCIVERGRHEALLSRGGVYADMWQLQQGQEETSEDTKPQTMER
inactive: [1] -0.131 | volasertib -0.051 | [2] 0.001 | epoxomicin -0.009 | [3] 0 | [4] -0.019 | [5] 0.061 | rosiglitazone 0.027 | [6] -0.053 | [7] -0.123 | saracatinib 0.073 | sotrastaurin 0.01 | alvocidib -0.064 | Tubastatin A -0.017 | [8] -0.013 | defactinib -0.031 | rucaparib -0.034 | [9] 0.003 | encorafenib 0.055 | [10] -0.017
